# Experimental data published in PubChem BioAssay (EPA / NIEHS).
# Inconclusive results are not listed. Calls of active or inactive are those of the source. How the source made its calls, unless noted: active means hit-call score of the fitted dose curve at least 0.9, where 1 is the maximum; inactive means score below 0.9.
# Key:
# [1] = VALA_TUBIPS_Antagonist_TubuleLength: VALA Sciences human iPS-derived Endothelial Tubule Formation (TUBIPS) Antagonist Assay (AID 2284313; active means hit-call score of the fitted dose curve at least 0.9, where 1 is the maximum)
# How it was run: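 Cells grown 3 days with 10 ng/ml VEGF, then exposed to compounds in VEGF medium for another 3 days. After fixation, nuclear stain and CD31 immunofluorescence imaging gave mean total tubule length against 0.1% DMSO; suramin (100 uM) inhibition control.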
# [2] = VALA_MIGHUV2_CellCount: Viability Assessment in the VALA Sciences human Umbilical Vein Endothelial Cell Migration (MIGHUV) Assay, Area of Scratch Wound after Recovery (AID 2284314; active means hit-call score of the fitted dose curve at least 0.9, where 1 is the maximum)
# Procedure: VALA_MIGHUV2_BCatenin is a cell-based, multiplexed assay that uses umbilical vein-derived endothelial cells (HUVEC). Measurements were taken 24 hours after chemical dosing in a 96-well plate.VALA_MIGHUV2_CellCount is the one of two assay components measured from the VALA_MIGHUV2 assay. It is designed to make measurements of viability, a form of viability reporter, as detected with fluorescence intensity signals by HCS Fluorescent Imaging technology. Data from the assay component VALA_MIGHUV2_CellCount was analyzed at the endpoint, VALA_MIGHUV2_CellCount, in the positive analysis fitting direction relative to DMSO as the negative control and baseline of activity. Using a type of viability reporter, loss-of-signal activity can be used to understand viability. To generalize the intended target to other relatable targets, this assay endpoint is annotated to the cell cycle intended target family, where the subfamily is cell count.
# Cells were seeded on 384-well microplates (day-0) at a density of 9000 cells per well for detection of wound area recovery or 4000 cells per well for detection of beta-catenin (CTNB) immunoreactivity and incubated in Endothelial Cell Growth Medium (CAI, San Diego; catalog 211-500). After 24 hours of culture, the HUVEC plates were scratched using a custom scratch head with the Bravo liquid handling system. This created a 'wound' area without cells in each well. […]
# [3] = VALA_MIGHUV2_Bcatenin: VALA Sciences human Umbilical Vein Endothelial Cell Migration (MIGHUV) Assay, Nuclear Translocation of beta-Catenin after Recovery (AID 2284315; active means hit-call score of the fitted dose curve at least 0.9, where 1 is the maximum)
# How it was run: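 HUVEC (4000 cells/well) scratch-wounded, dosed within 30 min over 6 concentrations in triplicate, recovered 24 h. After fixation, Hoechst and anti-beta-catenin immunofluorescence imaged for nuclear CTNB. Gain of signal versus 0.1% DMSO.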
# [4] = VALA_MIGHUV2_WoundArea: VALA Sciences human Umbilical Vein Endothelial Cell Migration (MIGHUV) Assay, Area of Scratch Wound after Recovery (AID 2284316; active means hit-call score of the fitted dose curve at least 0.9, where 1 is the maximum)
# How it was run: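 HUVEC seeded at 9000 cells/well, scratched after 24 h; test chemical added within 30 min, 6-point concentration response in triplicate (0.1% DMSO vehicle). After 24 h wound recovery, cells fixed and Hoechst-stained nuclei in wound area imaged; Cytochalasin D reference control.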
# [5] = CCTE_Mundy_HCI_iCellGluta_NOG_NeuriteLength: CCTE's Neurite Outgrowth Assay in iCellGluta cells for Neurite Length, Mundy Lab (AID 2284318; active means hit-call score of the fitted dose curve at least 0.9, where 1 is the maximum)
# How it was run: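 Automated high-content imaging of betaIII-tubulin (Alexa Fluor-488) and Hoechst-stained cells gave neurite length, normalized to the DMSO baseline.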
# TTR (gene 7276) = assay: CCTE_GLTED_hTTR_0.5uM: CCTE's human Transthyretin (hTTR) Inhibition Assay, with 0.5uM TTR, Great Lakes Toxicology and Ecology Division (GLTED) Lab (AID 2284320)
# How it was run: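 Cell-free displacement assay in which human TTR at 0.5 uM was incubated with test chemical for 2 h. Displacement of the ANSA probe was read by fluorescence at 380 nm excitation/475 nm emission. Loss of signal was fitted in the positive direction versus DMSO.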
# [6] = CCTE_Deisenroth_5AR_NBTE_donor: CCTE's 5alpha-reductase NanoBRET Target Engagement Assay […], Deisenroth Lab (AID 2284319); settings: actives raise or lower the signal
# How it was run: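 HEK293T cells transiently expressing SRD5A2-NanoLuc, exposed 5 h to chemicals (8 points, 10 nM - 29.9 uM), with testosterone tracer for the final 2 h. Donor luminescence at 460 nm read after Nano-Glo substrate plus extracellular NanoLuc inhibitor; bidirectional fit versus DMSO.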
# [7] = CCTE_Deisenroth_5AR_NBTE_acceptor: CCTE's 5alpha-reductase NanoBRET Target Engagement Assay - Autofluorescence Screen, Deisenroth Lab (AID 2284321); settings: actives raise or lower the signal;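 further: compound fluorescence in the acceptor channel under 460 nm excitation flags autofluorescence artifacts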
# How it was run: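 Autofluorescence check: ToxCast chemicals, nominal 100 uM, excitation 460 nm, n=3 runs. Acceptor fluorescence endpoint, bidirectional fit relative to DMSO. Parent assay in HEK293T, 5 h post-dose.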
# [8] = IUF_NPC2-5_viability_120hr: Viability Assessment at 120 hours in the Leibniz Research Institute for Environmental Medicine (IUF) Neural Progenitor Cell Migration and Differentiation Assay (NPC2-5) (AID 2284312)
# How it was run: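 Alamar blue resorufin fluorescence read after 5 days of differentiation, with compound present from day 0 and replenished at day 3. Primary hNPC spheres on laminin-coated plates, 37C; seven concentrations plus solvent control, fitted against DMSO.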
# IYD (gene 389434) = assay: CCTE_GLTED_hIYD: CCTE's human Iodotyrosine Deiodinase (xIYD) Inhibition Assay, Great Lakes Toxicology and Ecology Division (GLTED) Lab (AID 2284317; active means hit-call score of the fitted dose curve at least 0.9, where 1 is the maximum;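 further: cell-free human IYD enzyme made in baculovirus insect cells; iodide freed from monoiodotyrosine measured by cerium arsenite color change at 420 nm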)
# How it was run: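 hIYD: baculovirus-expressed human IYD deiodinated monoiodotyrosine for 3 h with test chemical; free iodide was measured by Sandell-Kolthoff absorbance at 420 nm and normalized to MNT and DMSO/NaOH controls.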
structure (smiles),measurement,setting,value
CC(C)(C)c1cc(O)ccc1O,outcome,[1],inactive
same,AC50,[2],74.3 µM (active)
same,AC50,[3],82.8 µM (active)
same,AC50,[4],73 µM (active)
O=C(O)C(F)(F)C(F)(F)C(F)(F)C(F)(F)C(F)(F)C(F)(F)F,outcome,[5],inactive
same,AC50,TTR (gene 7276),0.395 µM (active)
O=C(Nc1ccc2[nH]ccc2c1)c1cc2cc(F)ccc2n1Cc1cccc(F)c1,outcome,[6],inactive
same,outcome,[7],inactive
CCOP(=S)(OCC)Oc1nc(Cl)c(Cl)cc1Cl,outcome,[8],inactive
same,outcome,[6],inactive
same,outcome,[7],inactive
N#CN=C(N)N,outcome,[6],inactive
same,outcome,[7],inactive
CCC1(c2ccc(N)cc2)CCC(=O)NC1=O (centres undefined),outcome,[6],inactive
same,outcome,[7],inactive
C=CC#N,outcome,IYD (gene 389434),inactive
CC(=O)[O][Hg][c]1ccccc1,AC50,[6],27.1 µM (active)
same,AC50,[7],25.3 µM (active)
CCC[CH2][Sn]([CH2]CCC)([CH2]CCC)[O]C(=O)c1ccccc1,outcome,IYD (gene 389434),inactive
same,AC50,[6],5.2 µM (active)
same,AC50,[7],6.56 µM (active)
CCN1CCC2(CC1)COc1cc3c(cc12)N(C(=O)c1ccc(-c2ccc(-c4nnc(C)o4)cc2C)cc1)CC3,AC50,[6],2.7 µM (active)
same,AC50,[7],2.17 µM (active)
CC(C)(c1ccccc1)c1ccc(O)c(C(C)(C)c2ccccc2)c1,AC50,IYD (gene 389434),29.2 µM (active)
ClCC(Cl)CCl,outcome,[2],inactive
same,outcome,[4],inactive
O=C(OC1CCCCC1)c1ccccc1C(=O)OC1CCCCC1,outcome,[6],inactive
same,outcome,[7],inactive
C[C@@H]1C[C@@H]([C@H](O)CC2CC(=O)NC(=O)C2)C(=O)[C@@H](C)C1,outcome,[6],inactive
same,outcome,[7],inactive
CC(C)(C)CC(C)(C)c1ccc(O)cc1,AC50,IYD (gene 389434),66.8 µM (active)
C=C(C)C(=O)[O][Sn]([CH2]CCC)([CH2]CCC)[CH2]CCC,AC50,[5],0.241 µM (active)
same,AC50,[6],5.38 µM (active)
same,AC50,[7],5.27 µM (active)
